rCAG binder: binds r(CAG) RNA repeats. 370,000 tested, 1.3% active. r(CAG) RNA repeat, TO-PRO-1 dye displacement fluorescence. inhibition, % at 3 µM;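 active = inhibition above the plate cutoff, the mean of all test compounds on that plate plus 3 SD, cut at about 35% in these data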;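 note: 0% = DMSO alone and 100% = 100 µM mitoxantrone as full dye displacement; higher means more dye released from RNA so lower well fluorescence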
A3G deaminase: APOBEC3G (human) deaminase inhibition. Q9HC16. recombinant A3G, ssDNA deamination FAM/TAMRA fluorescence. inhibition, % at 20 µM. 330,000 tested, 0.28% active. AID 493012;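 active = inhibition of at least 40% at 20 µM, with no more than 30% in the related APOBEC3A deaminase screen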;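 note: plate controls were DMSO wells with A3G for no effect and wells lacking A3G enzyme for full effect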
aDG glyco act: alpha-DG glycosylation activation; Pro5-aDG cells, alpha-DG glycosylation AlphaScreen (IIH6); 0% Pro5, 100% B10-LARGE cell signal; activation, % at 10 µM; AID 624168; 360,000 tested, 0.22% active;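 active = activation of at least 8% versus controls, or a plate z-score of at least 8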;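 note: Pro5 are CHO cells carrying HIG-tagged alpha-DG that lacks glycosylation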
ALR H2O2 inh: inhibitors of human sulfhydryl oxidase ALR; purified ALR, DTT oxidation, H2O2 HRP-luminol luminescence; inhibition, % (no concentration beside the values); 290,000 tested, 3.8% active; AID 485317;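 active = mean replicate inhibition above about 79%, with every replicate also reaching it, limit read from the data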
APOBEC3A inh: human APOBEC3A DNA deaminase inhibition | recombinant A3A, FAM/TAMRA ssDNA deamination fluorescence | 330,000 tested, 0.41% active | inhibition, % at 20 µM;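 active = at least 40% inhibition at 20 µM here, with at most 30% in a related deaminase screen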;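 note: plate controls were A3A with DMSO for no effect and wells lacking A3A enzyme for full effect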
Target sequence (P31941 whole entry, looked up): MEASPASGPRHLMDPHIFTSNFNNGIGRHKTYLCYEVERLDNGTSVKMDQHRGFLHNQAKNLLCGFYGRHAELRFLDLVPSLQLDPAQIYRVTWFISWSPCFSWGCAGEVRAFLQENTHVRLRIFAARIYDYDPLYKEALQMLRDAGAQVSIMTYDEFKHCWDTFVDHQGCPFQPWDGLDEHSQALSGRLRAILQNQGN
PHOSPHO1 inh: PHOSPHO1 (human) inhibition; recombinant PHOSPHO1, absorbance phosphatase assay; 290,000 tested, 1.1% active; inhibition, % at 13.3 µM; AID 1565; Q8TCT1; in the data active = inhibition above about 60%
Target sequence (Q8TCT1 whole entry, looked up): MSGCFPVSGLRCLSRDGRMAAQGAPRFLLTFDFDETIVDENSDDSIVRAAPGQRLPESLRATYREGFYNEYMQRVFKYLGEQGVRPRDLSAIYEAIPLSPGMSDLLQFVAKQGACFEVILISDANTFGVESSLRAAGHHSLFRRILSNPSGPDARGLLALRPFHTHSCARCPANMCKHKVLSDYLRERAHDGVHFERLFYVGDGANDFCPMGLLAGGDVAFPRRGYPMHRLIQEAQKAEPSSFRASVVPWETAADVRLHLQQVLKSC
* = called active by the depositor. This is a sample that favours compounds with a hit; in the whole collection about 5.4% have one here.

For C(=C\c1ccco1)/C1=NN(c2ccccc2)C(c2ccco2)C1 (centres undefined) the results were A3G deaminase 5.6, aDG glyco act 7.2*, ALR H2O2 inh 59.3, APOBEC3A inh 12.6 and PHOSPHO1 inh -14.7.
Screening O=C(C1CCN(S(=O)(=O)c2ccc3[nH]c(=O)oc3c2)CC1)N1CCCC1 returned rCAG binder 6.5.
For S=c1[nH]nc(Cc2ccccc2)n1-c1ccc(Cl)cc1 the results were rCAG binder 0.8, A3G deaminase 10.9, aDG glyco act 0.1, ALR H2O2 inh 58.0, APOBEC3A inh 7.8 and PHOSPHO1 inh -65.4.
For Cc1c(C)n(CC(O)CN2CCCCCC2)c2ccccc12 (centres undefined) the results were rCAG binder -4.6, A3G deaminase -6.5, aDG glyco act 0.5, ALR H2O2 inh 97.5*, APOBEC3A inh -3.5 and PHOSPHO1 inh -0.7.
For COCCCNC(=O)CSc1ccsc1[N+](=O)[O-] the results were rCAG binder 6.9, A3G deaminase -5.4, aDG glyco act 0.1, ALR H2O2 inh -11.6, APOBEC3A inh 3.1 and PHOSPHO1 inh 20.0.
Screening c1ccc(CN2CCN(Cc3cn4cccnc4n3)CC2)cc1 returned rCAG binder -0.8, A3G deaminase -8.3, aDG glyco act -0.3, ALR H2O2 inh -12.3, APOBEC3A inh -2.8 and PHOSPHO1 inh 2.2.
Cc1ccc(-c2nc3s/c(=C\c4ccco4)c(=O)n3n2)cc1 was read as rCAG binder 25.0, A3G deaminase 14.8, aDG glyco act 0.0, ALR H2O2 inh 3.4, APOBEC3A inh 39.9 and PHOSPHO1 inh 94.9*.
Screening CN(C)S(=O)(=O)c1cccc(NC(=S)Nc2ccc(Cl)cc2Cl)c1 returned rCAG binder 6.6, A3G deaminase -4.5, aDG glyco act 0.0, ALR H2O2 inh 98.6*, APOBEC3A inh -0.6 and PHOSPHO1 inh 28.1.
For CC(NC(=O)c1ccccc1)C(=O)N/N=C/c1ccc(O)cc1 (centres undefined) the results were rCAG binder -0.9, A3G deaminase -0.8, aDG glyco act -0.1, ALR H2O2 inh 99.2*, APOBEC3A inh 0.8 and PHOSPHO1 inh -26.9.
CCOc1ccc(/C=N/Nc2ccccn2)cc1OC was read as rCAG binder -3.5, A3G deaminase -13.7, aDG glyco act 0.0, ALR H2O2 inh 86.5*, APOBEC3A inh -1.9 and PHOSPHO1 inh 8.2.
Cc1[nH]c2ccccc2c1/C=N/NC(=O)c1cccc(Br)c1 was read as A3G deaminase -7.9, aDG glyco act -0.2, ALR H2O2 inh 3.9 and APOBEC3A inh -1.9.
Cc1ccc(-c2nc(CS(=O)CC(=O)NCCCN3CC(C)CC(C)C3)c(C)o2)cc1 (centres undefined) was read as rCAG binder -1.5, A3G deaminase -3.4, aDG glyco act -0.1, ALR H2O2 inh 99.2*, APOBEC3A inh -4.7 and PHOSPHO1 inh 7.4.
Screening CCCC1CC(=O)OC1(C)C(=O)CSc1n[nH]c(-c2ccccc2)n1 (centres undefined) returned rCAG binder 13.9, A3G deaminase 2.9, ALR H2O2 inh -2.1, APOBEC3A inh 4.3 and PHOSPHO1 inh 18.6.
COc1ccccc1Oc1ncnc2sccc12 was read as rCAG binder -1.8, A3G deaminase -6.2, aDG glyco act 0.1, ALR H2O2 inh -7.4, APOBEC3A inh -2.4 and PHOSPHO1 inh 60.9*.
Screening Cn1c(-c2ccc(F)cc2)cnc1NCc1cc2c(cc1[N+](=O)[O-])OCO2 returned rCAG binder 1.4, A3G deaminase -7.8, aDG glyco act 0.5, ALR H2O2 inh 92.6*, APOBEC3A inh -6.0 and PHOSPHO1 inh -10.7.
Screening O=C(c1ccc(F)cc1F)N1CCC(Oc2cccnc2)CC1 returned rCAG binder 0.1.
For C=CCn1c(C)cc(C)c(C#N)c1=O the results were rCAG binder 0.4, A3G deaminase -4.3, aDG glyco act -0.1, ALR H2O2 inh -5.0, APOBEC3A inh -2.8 and PHOSPHO1 inh 7.2.
`Cn1nc([N+](=O)[O-])c(C(C#N)c2nc3ccccc3n2C)c(Cl)c1=O` (centres undefined) gave rCAG binder 26.0, A3G deaminase -3.8, aDG glyco act 0.2, ALR H2O2 inh 99.6*, APOBEC3A inh -1.4 and PHOSPHO1 inh 12.3.
Screening CC(=O)Nc1sc(NC(=O)c2ccccc2)nc1-c1cccs1 returned rCAG binder -2.0, A3G deaminase -8.4, aDG glyco act -0.3, ALR H2O2 inh 98.0*, APOBEC3A inh -4.4 and PHOSPHO1 inh 0.7.
For CCOC(=O)c1c(CSc2ccc(CC)cc2)oc2ccc(O)c(CN(C)C)c12 the results were rCAG binder 7.6, A3G deaminase -7.7, aDG glyco act -0.4, ALR H2O2 inh -3.5, APOBEC3A inh -1.9 and PHOSPHO1 inh 20.3.
NC(=O)NN=C1CCN2CCCc3cccc1c32 was read as rCAG binder -1.1 and aDG glyco act 0.1.
`N#Cc1cccc(S(=O)(=O)Nc2c(NC3CCCCC3)c3ccccc3oc2=O)c1` gave A3G deaminase -5.6, aDG glyco act -0.2, ALR H2O2 inh 98.1*, APOBEC3A inh -6.0 and PHOSPHO1 inh 10.0.
For O=S(=O)(Nc1c(O)ccc2ccccc12)c1cccc2ccccc12 the results were A3G deaminase 0.5, aDG glyco act 0.6, ALR H2O2 inh 87.1* and APOBEC3A inh -3.6.
`Cn1ncc([N+](=O)[O-])c1C(=O)Nc1ccccc1` gave rCAG binder -3.3, A3G deaminase -2.4, aDG glyco act 0.0, APOBEC3A inh -0.7 and PHOSPHO1 inh 2.6.
Screening COc1cccc(-c2nc(CS(=O)(=O)CC(=O)NCCCN3CCOCC3)c(C)o2)c1 returned rCAG binder -1.8, A3G deaminase -4.3, aDG glyco act -0.1, ALR H2O2 inh 98.6*, APOBEC3A inh -0.2 and PHOSPHO1 inh 14.0.
CCOc1cc(/C=C2\NC(=S)N(C)C2=O)ccc1OCc1ccc(C(=O)O)cc1 was read as rCAG binder 25.3, A3G deaminase -0.2, aDG glyco act 0.0, ALR H2O2 inh 88.8*, APOBEC3A inh 0.6 and PHOSPHO1 inh 28.0.
COc1cc(/C=N/n2c(C3CCCCC3)n[nH]c2=S)ccc1O was read as rCAG binder -1.2, A3G deaminase 26.2, aDG glyco act -0.1, ALR H2O2 inh 98.1*, APOBEC3A inh -3.0 and PHOSPHO1 inh 18.5.
CCOC(=O)c1c(CSc2ccccc2)oc2cc(Br)c(O)c(CN(C)C)c12 was read as rCAG binder -3.2, A3G deaminase -0.8, aDG glyco act 0.1, ALR H2O2 inh 81.5*, APOBEC3A inh -6.0 and PHOSPHO1 inh -24.6.
`CCCNc1c(NS(=O)(=O)c2ccc(C)c(C)c2)c(=O)oc2ccccc12` gave rCAG binder -1.5, A3G deaminase 1.0, aDG glyco act 0.0, ALR H2O2 inh 15.7, APOBEC3A inh -1.0 and PHOSPHO1 inh 20.7.
For CCC1(c2ccccc2)NC(=O)N(CC(=O)Nc2ccc(S(=O)(=O)N3CC(C)CC(C)C3)cc2)C1=O (centres undefined) the results were rCAG binder 6.5, A3G deaminase -4.4, aDG glyco act -0.2, ALR H2O2 inh -5.7 and APOBEC3A inh 1.6.
Oc1ccc(NC(=S)Nc2ccc(O)cc2)cc1 was read as rCAG binder 4.1, A3G deaminase -12.7, aDG glyco act 0.0, ALR H2O2 inh 99.3*, APOBEC3A inh -0.4 and PHOSPHO1 inh -29.2.
`CC(=O)CC[C@H]1CC[C@]2(CCCN(S(=O)(=O)c3ccccc3)C2)O1` gave rCAG binder -1.1.
